PubChem BioAssay (NCATS)
Inconclusive results are not listed. A call without a number means that no potency is given here. A number with no mark means an inactive call. The source made the active and inactive calls. Calls follow the shape of the dose curve; as a rule, active = well fitted curve in the direction sought with a large enough effect; inconclusive = small, poorly fitted or top-dose-only effect, or another doubt; inactive = no such curve, though single readings can be large; an effect the other way counts as inactive or inconclusive.

Legend:
[1] = Primary qHTS for inhibitors of nuclear receptor binding SET domain protein 2 (NSD2) in an isogenic RCH-ACV NSD2 p.E1099K mutant (9B) (AID 1645876)
[2] = Primary qHTS for inhibitors of nuclear receptor binding SET domain protein 2 (NSD2) in an RCH-ACV wild type WT cells (2C) (AID 1645877); also: potency is read from the fitted curve at half-maximal effect
Also: nearly all actives have a fitted effect of over 70% in size.

With `CC1(CO)CC[C@]2(C(=O)O[C@@H]3O[C@H](CO)[C@@H](O)[C@H](O)[C@H]3O)CC[C@]3(C)C(=CCC4[C@@]5(C)C[C@H](O)[C@H](O[C@@H]6OC[C@@H](O)[C@H](O)[C@H]6O)[C@@](C)(CO)C5CC[C@]43C)C2C1` (stereo not given in full) the activity change, negative = viability loss [1] was 1.64% [at 9.23 µM] and the outcome [2] was “inactive [at 9.23 µM]”.

Compound `CC(=O)O[C@@H]1[C@H](O[C@@H]2OC[C@](O)(CO)[C@H]2O)[C@@H](O[C@@H]2O[C@@H](C)[C@H](O)[C@@H](O)[C@H]2O)[C@H](OC(=O)[C@]23CCC(C)(C)C[C@H]2C2=CCC4[C@@]5(C)C[C@H](O)[C@H](O[C@@H]6O[C@H](C(=O)O)[C@@H](O)[C@H](O)[C@H]6O)[C@@](C)(C(=O)O)C5CC[C@@]4(C)[C@]2(C)CC3)O[C@@H]1C` (stereo not given in full) has an activity change, negative = viability loss [1] of -7.7% [at 9.23 µM] and an activity change, negative = cell killing [2] of -8.29% [at 9.23 µM].

For `CCC(C)C(=O)O[C@@H]1[C@@H](O)[C@@H](O[C@H]2O[C@H](CO)[C@@H](O)[C@H](O)[C@H]2O)O[C@H](CO)[C@H]1O` (stereo not given in full), the Potency [1] was “inactive” and the Potency [2] was “inactive”.

With `CC1(C)CCCC2(C)C(CO)C3CCC2C31` (stereo not given) the Potency [1] was “inactive” and the Potency [2] was “inactive”.

With `O=C(/C=C/c1ccccc1)OCC1=CC[C@@H]2C(C(=O)O)=CO[C@@H](O[C@@H]3O[C@H](CO)[C@@H](O)[C@H](O)[C@H]3O)[C@H]12` the Potency [1] was “inactive” and the Potency [2] was “inactive”.

With `CC(=O)OCC1=C[C@H](O)[C@@H]2C(C(=O)O)=CO[C@@H](O[C@@H]3O[C@H](CO)[C@@H](O)[C@H](O)[C@H]3O)[C@H]12` the Potency [1] was “inactive” and the Potency [2] was “inactive”.

In the case of `C=CC(C)(C)C1(CC2NC(=O)C3CCCN3C2=O)C(=O)Nc2cc3c(cc21)C=CC(C)(C)O3` (stereo not given), the Potency [1] is reported as “inactive” and the Potency [2] is reported as “inactive”.

`CC1(C)CC2C3=CCC4C5(C)CCC(OC6OC(C(=O)O)C(O)C(O)C6OC6OC(CO)C(O)C(O)C6OC6OC(CO)C(O)C(O)C6O)C(C)(CO)C5CCC4(C)C3(C)CCC2(C)C(OC2OCC(O)C(OC3OC(CO)C(O)C(O)C3O)C2O)C1O` (stereo not given) showed an activity change, negative = viability loss [1] of -1.65% [at 9.23 µM] and an activity change, negative = cell killing [2] of -4.93% [at 9.23 µM].

In the case of `CC(C)=CCc1ccc(Oc2c(O)cc(C)cc2CO)c(C(=O)O)c1O`, the Potency [1] is reported as “inactive” and the Potency [2] is reported as “inactive”.

In the case of `COc1cc(CC(COC2OC(CO)C(O)C(O)C2O)c2cc(/C=C/CO)cc(OC)c2O)ccc1O` (stereo not given), the Potency [1] is reported as “inactive” and the Potency [2] is reported as “inactive”.

For `C=CC(C)(C)C12CC3C(=O)NC(Cc4cnc[nH]4)C(=O)N3C1Nc1ccccc12` (stereo not given), the Potency [1] was “inactive” and the Potency [2] was “inactive”.

In the case of `C[C@@H]1O[C@@H](O[C@H]2[C@H](OC(=O)[C@]34CCC(C)(C)C[C@H]3C3=CCC5[C@@]6(C)C[C@H](O)[C@H](O[C@@H]7O[C@H](CO)[C@@H](O[C@@H]8O[C@H](CO)[C@@H](O)[C@H](O)[C@H]8O)[C@H](O)[C@H]7O)[C@@](C)(CO)C6[C@H](O)C[C@@]5(C)[C@]3(C)C[C@H]4O)OC[C@H](O)[C@@H]2O)[C@H](O)[C@H](O)[C@H]1O[C@@H]1OC[C@@H](O)[C@H](O[C@@H]2OC[C@](O)(CO)[C@H]2O)[C@H]1O` (stereo not given in full), the activity change, negative = viability loss [1] is reported as -3.67% [at 9.23 µM] and the activity change, negative = cell killing [2] is reported as 2.2% [at 9.23 µM].

In the case of `CC1(C)C[C@H]2C3=CCC4[C@@]5(C)CC[C@H](O[C@H]6O[C@H](C(=O)O)[C@@H](O)[C@H](O)[C@H]6O[C@H]6O[C@H](CO)[C@@H](O)[C@H](O)[C@H]6O[C@@H]6O[C@H](CO)[C@@H](O)[C@H](O)[C@H]6O)[C@](C)(CO)C5CC[C@@]4(C)[C@]3(C)CC[C@@]2(C)[C@H](O[C@@H]2OC[C@H](O)[C@H](OC3O[C@H](CO)[C@@H](O)[C@H](O)[C@H]3O)[C@H]2O)[C@@H]1O` (stereo not given in full), the outcome [1] is reported as “inactive [at 9.23 µM]” and the outcome [2] is reported as “inactive [at 9.23 µM]”.

With `COc1cc(C(O)C(CO)Oc2ccc(CCCO[C@@H]3O[C@@H](C)[C@H](O)[C@@H](O)[C@H]3O)cc2OC)ccc1O` (stereo not given in full) the Potency [1] was “inactive” and the Potency [2] was “inactive”.

For `CC(CCC1(O)OC2CC3C4CCC5CC(O[C@@H]6O[C@H](CO)[C@@H](O)[C@H](O)[C@H]6O[C@@H]6OC[C@@H](O)[C@H](O)[C@H]6O)C(O)CC5(C)C4CCC3(C)C2C1C)CO[C@@H]1O[C@H](CO)[C@@H](O)[C@H](O)[C@H]1O` (stereo not given in full), the outcome [1] was “inactive [at 9.23 µM]” and the outcome [2] was “inactive [at 9.23 µM]”.

For `COc1cc(/C=C/CO)ccc1O[C@@H]1O[C@H](CO)[C@@H](O)[C@H](O)[C@H]1O`, the Potency [1] was “inactive” and the Potency [2] was “inactive”.

With `CC(=O)OC[C@@]12[C@H](O)C[C@]3(C)C(=CCC4[C@@]5(C)CC[C@H](O[C@@H]6O[C@H](C(=O)O)[C@@H](O[C@@H]7O[C@H](CO)[C@@H](O)[C@H](O)[C@H]7O)[C@H](O)[C@H]6O[C@@H]6O[C@H](CO)[C@@H](O)[C@H](O)[C@H]6O)[C@](C)(CO)C5CC[C@]43C)[C@@H]1CC(C)(C)[C@@H](OC(C)=O)[C@@H]2O` (stereo not given in full) the activity change, negative = viability loss [1] was 3.64% [at 9.23 µM] and the outcome [2] was “inactive [at 9.23 µM]”.

In the case of `CC1(C)CC2C(O)C3=C(CC(C)(O)C2C1)C(=O)OC3O` (stereo not given), the Potency [1] is reported as “inactive” and the Potency [2] is reported as “inactive”.

In the case of `C[C@@H]1C[C@H]2[C@@H]3CCC4=CC(=O)C=C[C@]4(C)[C@@]3(F)[C@@H](O)C[C@]2(C)[C@@]1(O)C(=O)COP(=O)(O)O`, the Potency [1] is reported as “inactive” and the Potency [2] is reported as 91.6 nM (active).

For `CCC1CC2C(C)=CC3CCCCC3C2(C)C2(OC(=O)C(C)(O)OC2=O)O1` (stereo not given), the Potency [1] was “inactive” and the Potency [2] was “inactive”.

With `CC1=CCC2C(C)(CO)CCCC2(CO)C1CO` (stereo not given) the Potency [1] was “inactive” and the Potency [2] was “inactive”.

With `CC1CCC2C(C(=O)O)=CC3C(O)C(C)(C)CC123` (stereo not given) the Potency [1] was “inactive” and the Potency [2] was “inactive”.

In the case of `CN1CC[C@@H](NC(=O)Nc2ccc(C#N)cc2)C[C@@H]1c1nc2ccccc2[nH]1`, the Potency [1] is reported as “inactive” and the Potency [2] is reported as “inactive”.

Compound `C[C@@H]1O[C@@H](O[C@H]2[C@H](O)[C@@H](C(=O)O)O[C@@H](O[C@H]3CC[C@@]4(C)C(CC[C@]5(C)C4CC=C4C6CC(C)(C)CC[C@]6(C(=O)O)CC[C@]45C)C3(C)C)[C@@H]2O[C@@H]2O[C@H](CO)[C@@H](O)[C@H](O)[C@H]2O)[C@H](O)[C@H](O)[C@H]1O` (stereo not given in full) has an activity change, negative = viability loss [1] of -6.46% [at 9.23 µM] and an activity change, negative = cell killing [2] of -4.73% [at 9.23 µM].

For `C=C(C(=O)O)C1CCC(C)C2CCC(=O)OC2(C)C1` (stereo not given), the Potency [1] was “inactive” and the Potency [2] was “inactive”.

For `CC1=C2C(=O)C=C(CO)[C@@H]2[C@H]2OC(=O)[C@H](C)[C@@H]2[C@@H](O)C1`, the Potency [1] was “inactive” and the Potency [2] was “inactive”.

For `O=C(O[C@H]1[C@@H]2C[C@@H]3OC[C@@](O)([C@H]2[C@H](O[C@@H]2O[C@H](CO)[C@@H](O)[C@H](O)[C@H]2O)O3)[C@@H]1O)c1ccccc1`, the Potency [1] was “inactive” and the Potency [2] was “inactive”.

For `CC(C)C1=CCC(C)(O)C(OC2OC(CO)C(O)C(O)C2O)C1` (stereo not given), the Potency [1] was “inactive” and the Potency [2] was “inactive”.

For `COc1ccc2c3c1O[C@H]1C[C@@H](O)C=C[C@@]31CCN(C)C2`, the Potency [1] was “inactive” and the Potency [2] was “inactive”.

For `CC1=C2CC3OC3(C)CCC3OC3(C)CC2OC1=O` (stereo not given), the Potency [1] was “inactive” and the Potency [2] was “inactive”.

With `CC(C)c1cc2c(c(O)c1O[C@@H]1O[C@H](CO)[C@@H](O)[C@H](O)[C@H]1O)CC1(O)CCC(O)C(C)(C)C1CC2` (stereo not given in full) the Potency [1] was “inactive” and the Potency [2] was “inactive”.

In the case of `COC(=O)[C@H](OC(C)=O)[C@H]1C(C)(C)C(=O)[C@H]2CC3=C4CC(=O)O[C@@H](c5ccoc5)[C@]4(C)CCC3[C@@]1(C)C2=O` (stereo not given in full), the Potency [1] is reported as “inactive” and the Potency [2] is reported as “inactive”.

For `C=C1C[C@]23C[C@H]1CC[C@H]2[C@@]12C=C[C@H](O)[C@@](C)(C(=O)O1)[C@H]2[C@@H]3C(=O)O`, the Potency [1] was “inactive” and the Potency [2] was “inactive”.

In the case of `C=C/C=C/[C@@H]1OC[C@H](/C=C/C=C/C)[C@H]1O`, the Potency [1] is reported as “inactive” and the Potency [2] is reported as “inactive”.

For `CC(NCc1ccc(OCc2cccc(F)c2)cc1)C(N)=O` (stereo not given), the Potency [1] was “inactive” and the Potency [2] was “inactive”.

In the case of `CC1(C)CCC2(C(=O)OC3OC(COC4OC(CO)C(O)C(O)C4O)C(O)C(O)C3O)CCC3(C)C(=CCC4C5(C)CCC(O)C(C)(C(=O)O)C5CCC43C)C2C1O` (stereo not given), the activity change, negative = viability loss [1] is reported as 0.116% [at 9.23 µM] and the outcome [2] is reported as “inactive [at 9.23 µM]”.

With `CC(/C=C/C1(O)C(C)CC(O)CC1(C)C)OC1OC(CO)C(O)C(O)C1O` (stereo not given) the Potency [1] was “inactive” and the Potency [2] was “inactive”.

For `C[C@@H]1O[C@@H](O[C@@H]2[C@@H](O)[C@H](O[C@@H]3[C@@H](O)[C@@H](O)[C@H](O[C@H]4[C@H](OC(=O)[C@]56CCC(C)(C)C[C@H]5C5=CCC7[C@@]8(C)C[C@H](O)[C@H](O[C@@H]9O[C@H](C(=O)O)[C@@H](O)[C@H](O)[C@H]9O)[C@@](C)(CO)C8[C@H](O)C[C@@]7(C)[C@]5(C)CC6)OC[C@H](O)[C@@H]4O)O[C@H]3C)OC[C@H]2O)[C@H](O)[C@H](O)[C@H]1O` (stereo not given in full), the activity change, negative = viability loss [1] was -7.76% [at 9.23 µM] and the activity change, negative = cell killing [2] was -21.5% [at 9.23 µM].

With `CC(=O)c1c(C)cc(O[C@@H]2O[C@H](CO)[C@@H](O)[C@H](O)[C@H]2O)cc1O` the Potency [1] was “inactive” and the Potency [2] was “inactive”.

For `CC(=O)N1c2ccccc2C2(O)CC3C(=O)NC(CC(C)C)C(=O)N3C12` (stereo not given), the Potency [1] was “inactive” and the Potency [2] was “inactive”.

With `COc1cc([C@@H]2Oc3c(OC)cc(CCCO)cc3[C@@H]2CO[C@@H]2O[C@H](CO)[C@@H](O)[C@H](O)[C@H]2O)ccc1O` the Potency [1] was “inactive” and the Potency [2] was “inactive”.

With `COc1ccc(/C=C/C(=O)O[C@@H]2[C@@H](O)[C@H](C)O[C@@H](OC3C4C=COC(O[C@@H]5O[C@H](CO)[C@@H](O)[C@H](O)[C@H]5O)C4C4(CO)OC34)[C@@H]2O)cc1OC` (stereo not given in full) the Potency [1] was “inactive” and the Potency [2] was “inactive”.

With `CC1(C)CCC[C@@]2(C)[C@H]1[C@H](O)C=C1COC(=O)[C@@]12O` the Potency [1] was “inactive” and the Potency [2] was “inactive”.

For `C=CC1C(O[C@@H]2O[C@H](CO)[C@@H](O)[C@H](O)[C@H]2O)OC=C(C(=O)OC)C1Cc1nccc2c1[nH]c1ccccc12` (stereo not given in full), the Potency [1] was “inactive” and the Potency [2] was “inactive”.

With `CC(O)C(O)/C=C/C=C/C(=O)O[C@@H]1C=C2COC(=O)[C@]2(O)[C@@]2(C)CCCC(C)(C)C12` (stereo not given in full) the Potency [1] was “inactive” and the Potency [2] was “inactive”.
